High-throughput results as filed in PubChem BioAssay.
Only some compounds are listed: those with a hit (about 3.5% of all), similar ones and a draw of the others.
ATG4B inh – ATG4B (human) cysteine protease inhibition | ATG4B cleavage of LC3-PLA2, NBD-HPC fluorescence, 1 h | inhibition, % at 8.33 µM | 340,000 tested, 0.51% active; in the data active = inhibition above about 40%
M1 PAM – potentiates human M1 receptor response to acetylcholine | CHO-K1 hM1, Fluo-8 calcium fluorescence, ACh EC20; 0% = ACh EC20, 100% = maximal ACh | activation, % at 3 µM | 360,000 tested, 0.088% active | AID 588819; in the data active = activation above about 19%, passing the limit was not always enough
Target sequence (P11229 whole entry, looked up): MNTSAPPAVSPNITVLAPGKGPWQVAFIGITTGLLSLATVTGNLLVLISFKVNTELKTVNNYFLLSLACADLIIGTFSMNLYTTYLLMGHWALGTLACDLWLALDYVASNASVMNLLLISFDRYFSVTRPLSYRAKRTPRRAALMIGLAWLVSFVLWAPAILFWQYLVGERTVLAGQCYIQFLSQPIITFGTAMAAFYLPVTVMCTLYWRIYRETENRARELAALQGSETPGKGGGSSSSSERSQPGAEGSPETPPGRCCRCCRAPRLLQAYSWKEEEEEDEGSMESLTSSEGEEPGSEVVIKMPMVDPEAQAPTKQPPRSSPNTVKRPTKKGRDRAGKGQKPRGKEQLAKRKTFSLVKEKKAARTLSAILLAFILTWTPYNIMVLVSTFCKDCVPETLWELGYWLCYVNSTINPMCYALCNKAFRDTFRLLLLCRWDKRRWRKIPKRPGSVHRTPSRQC
CHRM1 antagonist – antagonists of human M1 muscarinic receptor; P11229; 360,000 tested, 1.3% active; CHO-K1 hM1, Fluo-8 calcium fluorescence, ACh EC80 antagonist; inhibition, % at 3 µM;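 active = percent inhibition above its own plate's cutoff, namely the mean of that plate's compound wells plus 3 SD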;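 note: peak over basal fluorescence ratio during 140 s after agonist addition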
SKN-1 inh – blocks SKN-1 activity in C. elegans; C. elegans VP596 Pgst-4::GFP/RFP ratio, acrylamide-induced, 24 h; inhibition, % at 21.8 µM; 360,000 tested, 0.49% active;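 active = interference check ratio from 0.5 to 1.5 plus GFP to RFP signal ratio inhibition reaching or exceeding a fixed threshold, cut at about 30% in these data, passing the limit was not always enough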
M1 ag – agonists of human M1 muscarinic receptor | P11229 | CHO-K1 hM1, Fluo-8 calcium fluorescence, agonist mode; 0% DMSO, 100% acetylcholine EC100 | activation, % at 3 µM | 360,000 tested, 0.33% active;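 active = activation above the run's mean compound activation plus 3 SD, cut at about 16% in these data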;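 note: peak over basal fluorescence ratio within a 140 s kinetic read after compound addition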
Myeloid diff 2 – myeloid differentiation induction | ER-HoxA9 myeloid progenitors, lysozyme-GFP differentiation, flow cytometry | 360,000 tested, 1% active | calls only at 10 µM;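 active = normalized GFP-positive differentiation at or above the plate's own cutoff, the solvent-only control mean plus 3 SD; inconclusive = no clear call, values can overlap the other calls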;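 note: cells exposed to compound for four days before flow analysis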
Of the large screens only hits and unclear results are named; the others gave an inactive call.

CC(C)c1ccc(-n2c(-c3ccccc3)c[n+]3c2CCc2ccccc2-3)cc1	Myeloid diff 2 inconclusive
CCN(CC)c1ccc(S(=O)(=O)N2CCOCC2)cc1NC(=O)COC(=O)/C=C/c1ccc(O)c(OC)c1	none
N=c1c2c(n(Cc3ccc(Cl)cc3)c3c1CCC3)CCC2	none
Cn1c(SCC(=O)Nc2ccccc2)nc2c([nH]c3ccccc32)c1=O	CHRM1 antagonist 35
O=C(Nc1c(F)cc(F)cc1Br)c1cc(-c2ccccc2)on1	none
COCCCN1C(=O)C2C(C(=O)Nc3cccc(Cl)c3)C3C=CC2(O3)C1C(=O)NC1CCCCC1 (stereo not drawn)	none
CC1(C)COC2(OC1)C(=O)N(CN1CCOCC1)c1ccccc12	none
Cc1nc2c(OCc3cccc(Cl)c3)cccn2c1N(C)Cc1cccs1	CHRM1 antagonist 34 (no result: ATG4B inh)
COC(=O)CCC(=O)OC1(C)C(=O)C2=CN(Cc3ccc4c(c3)OCO4)C(c3ccc(OC)cc3)=CC2=C(Br)C1=O (stereo not drawn)	none
CCNC1=C(Cl)C(=O)c2ccccc2C1=O	SKN-1 inh 37
Cc1ccc(Cl)cc1NC(=O)CC1NC2CCCCC2NC1=O (stereo not drawn)	Myeloid diff 2 active
COc1cccc(/C=N/NC(=O)CN2C(=O)NC3NC(=O)NC32)c1 (stereo not drawn)	none
COc1ccc(-c2noc(N3CCC(C(=O)NCCCN4CCC(C)CC4)CC3)n2)cc1	CHRM1 antagonist 32
C#CCSc1nnc(-c2cccc3ccccc23)o1	SKN-1 inh 82.2, Myeloid diff 2 active
CC(=O)Oc1cc2c(C(=O)NCc3ccncc3)c(C)oc2c2ccccc12	Myeloid diff 2 active
NNC(=O)C1SCCN1S(=O)(=O)c1ccc(Cl)cc1 (stereo not drawn)	none
Cc1ccc(-n2nc3c(=O)n(CC(=O)NC4CCCCC4)nc(C)c3c2C)cc1	none
COC(=O)c1cc(S(=O)(=O)NCC2CCN(Cc3ccccc3F)CC2)c[nH]1	none
O=C(NCc1ccco1)c1sc2ccccc2c1Cl	none
COc1ccc(CC2(CO)CCN(CC3=Cc4cc(Cl)ccc4OC3)CC2)cc1	CHRM1 antagonist 27
COc1cc(CCN(C(=O)c2cc3ccccc3[nH]2)C(C)c2nc3ccccc3[nH]2)cc(OC)c1 (stereo not drawn)	none (no result: ATG4B inh)
Cc1noc(C)c1COc1ccc(C(=O)Nc2cccnc2)cc1	CHRM1 antagonist 71
O=[N+]([O-])c1ccc(NC(=S)NCc2ccncc2)cc1	none
N#CCSc1ccccc1NC(=O)COC(=O)Cc1c[nH]c2ccccc12	Myeloid diff 2 active
CC1(c2nnnn2-c2ccc3c(c2)OCCO3)CCC(=O)N1Cc1cccc(C(F)(F)F)c1 (stereo not drawn)	none (no result: ATG4B inh, M1 PAM, CHRM1 antagonist, M1 ag)
O=S(=O)(Nc1nc2ccccc2s1)c1ccc(Br)s1	Myeloid diff 2 active
Cn1cc(CN2CCC(C(=O)NC(c3ccc(F)cc3)c3ccc4ccccc4n3)CC2)c2ccccc21 (stereo not drawn)	Myeloid diff 2 inconclusive (no result: ATG4B inh)
COc1ccc(NC(=O)Nc2ccc3c(c2)C(=O)N([C@@H](C)CO)C[C@@H](C)[C@@H](CN(C)S(=O)(=O)c2cn(C)cn2)O3)cc1	none (no result: ATG4B inh)
COc1cccc(C(=O)Nc2ccncc2)c1OC	none
Cc1cc([N+](=O)[O-])nn1CCCC(=O)Nc1c(C)n(C)n(-c2ccccc2)c1=O	CHRM1 antagonist 31
COc1ccc(C(C)C)cc1S(=O)(=O)n1cnc(C)c1	SKN-1 inh 40
Cn1c(C(=O)NCCCN2CCc3ccccc3C2)cc2c(=O)n(C)c3ccccc3c21	CHRM1 antagonist 34
N#Cc1ccccc1OCCCN1CCC(Cc2ccccc2)CC1	CHRM1 antagonist 35
Cc1nnsc1C(=O)NC1CCCc2c1cnn2-c1cc(F)cc(F)c1 (stereo not drawn)	none
N=C1/C(=C\c2coc3ccccc3c2=O)C(=O)N=C2SC=CN12	CHRM1 antagonist 40.7, M1 ag 47.0
Cn1nc(-c2ccc(Cl)cc2)c2cc(C(=O)NCCN3CCOCC3)sc21	none
CCOC(=O)N1CCC(N2CCN(CCC(C)C)C(CCO)C2)CC1 (stereo not drawn)	CHRM1 antagonist 40.9
COc1cccc(CN(C)C(=O)c2cc(COc3ccc4ncccc4c3)on2)c1	CHRM1 antagonist 50
COc1ccc(CNC(=O)CN(Cc2ccc(F)cc2)C(=O)CCC(=O)Nc2nccs2)cc1	none
CCn1c(SCC(=O)c2c[nH]c3ccccc23)nc2cc(S(=O)(=O)N3CCOCC3)ccc21	Myeloid diff 2 active
COc1ccc(C(CNC(=O)Cc2c(F)cccc2Cl)N2CCCCC2)cc1 (stereo not drawn)	CHRM1 antagonist 68
C=C(C)C1CC=C(CN2CCN(Cc3ccccc3)CC2)CC1 (stereo not drawn)	none
OC(COC(c1ccccc1)c1ccccc1)CN1CCN(c2cccc(Cl)c2)CC1 (stereo not drawn)	none
O=C1NC(=O)C2(N1)C(=O)c1cccc3cccc2c13 (stereo not drawn)	M1 ag 49.0 (no result: ATG4B inh)
C/C(=N\OCC(=O)OCC(=O)N(C)c1ccccc1)c1ccc2c(c1)OCO2	none
CCN1C(=C2C(=O)c3ccccc3C2=O)C=Cc2ccccc21	none
Cc1nnc2ccc(Oc3ccc(-c4ccccc4)cc3)nn12	CHRM1 antagonist 34.3
Cc1cc(=O)oc2ccc(OCC(=O)N(Cc3ccc(F)cc3)Cc3ccco3)cc12	CHRM1 antagonist 34
O=C(O)C1CCCCC1C(=O)NCCc1c[nH]c2ccccc12 (stereo not drawn)	SKN-1 inh 37
Cc1ccc(C(=O)NCCNc2ncc(C(F)(F)F)cc2Cl)cc1[N+](=O)[O-]	CHRM1 antagonist 46.0
COc1ccc(-n2c(C)cc(/C=C3\SC(=S)NC3=O)c2C)cc1	none
CC(=O)C[C@@H]1SC[C@H](c2ccccc2)N1S(=O)(=O)c1ccc(C)cc1	none (no result: ATG4B inh, M1 PAM, CHRM1 antagonist, M1 ag)
O=C(NNc1cccc(Cl)n1)c1ccccc1CC[N+](=O)[O-]	none
CN(C)c1ccc(CNC(=O)CCc2ccc(S(=O)(=O)N3CCCCCC3)cc2)cc1	none
CCOC(=O)c1c(C)nc2ccccc2c1-c1ccccc1	none
CC(C)(C)c1ccc(CSc2nnc(-c3ccccn3)n2Cc2ccco2)cc1	none
CC(=O)c1ccc(N2CCN(CC(O)COC(c3ccccc3)c3ccccc3)CC2)cc1 (stereo not drawn)	CHRM1 antagonist 91 (no result: Myeloid diff 2)
C[C@H](CO)N1C[C@H](C)[C@@H](CN(C)S(=O)(=O)c2ccccc2)Oc2ccc(NC(=O)NC3CCCCC3)cc2C1=O	CHRM1 antagonist 39
CC(C)C[C@H]1CN=C(Nc2ccccc2)N1CCCC1CCCC1	none
Cc1cc(C)n2nc(CC(=O)NNC(=O)c3ccccc3Cl)nc2n1	none
Cc1ccccc1-c1cc(C(=O)NCc2cccc(Br)c2)n(CC2CC(c3cccnc3)=NO2)n1 (stereo not drawn)	none
CC(=O)Oc1ccc2c(c1)C(=O)CCCCCC(=O)O2	none (no result: ATG4B inh)
N#C/C(=C\c1ccccn1)c1nc2ccccc2s1	M1 ag 27.6, Myeloid diff 2 active
O=C(CCN1CCN(C(c2ccccc2)c2ccccc2)CC1)N/N=C/c1ccc(O)cc1	CHRM1 antagonist 37
